The panel holds about 83,000 compounds, 20% with a hit somewhere; the sample as a whole holds those more often.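 Cells were grown in 96-well plates and exposed to the test compound at a single concentration for 48 hours; results are reported as percent growth, with values below 10 considered active.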 Calls of active or inactive are those of the source.
These compounds were tested on SK-MEL-28 melanoma (assay: NCI-60 one-dose screen, 48 h (100 = growth as untreated, 0 = no growth, -100 = all killed)). Settings: 10 µM unless noted.
Experimental: Growth inhibition of the SK-MEL-28 human tumor cell line is measured as a screen for anti-cancer activity. Cells are grown in 96 well plates and exposed to the test compound for 48 hours. Compounds are tested at a single concentration, which is 10^-5 M for most compounds. The reported endpoint is percent growth (GI% or GIPRCNT), where numbers from 0 - 100% represent growth inhibition, and numbers from -100% - 0 represent cell death. For example, a value of 40 represents 60% growth inhibition. A value of 0 means no net growth occurred over the course of the experiment. A value of -40 indicates 40% of cells at the beginning of the experiment died by the end of the experiment. A value of -100 means all cells are dead at the end of the experiment.
NCI-60 Human Tumor Cell Lines Screen was performed using the standard one-dose NCI protocol, which is described in more detail at https://dtp.cancer.gov/discovery_development/nci-60/default.htm.
Compounds with GIPRCNT values below 10 were considered active. Activity score was based on GIPRCNT using the following formula: […]
Score is 0 for GIPRCNT values of 100 or above, 50 for GIPRCNT values of 0, and 100 for GIPRCNT values of -100.

**Q.** How did the growth turn out when `O=C(/C=C/c1ccco1)c1cccc(Nc2nc(Nc3ccccc3)nc(Nc3ccccc3)n2)c1` was run?
**A.** 95% (inactive)

**Q.** For `C#CC(=O)/C=C/CCCCCCC#CC(=O)CCC(=O)C#CCCCCCC/C=C/C(=O)C#C`, which growth is on record?
**A.** 12.8% (inactive)

**Q.** How did the growth turn out when `CCc1ccc(C2=C/C(=C/c3ccc(Cl)cc3)C(=O)N2CCc2ccc(S(N)(=O)=O)cc2)cc1` was run?
**A.** 38.2% (inactive)

**Q.** For `CC(C)C1(C(C)C)NC(=O)NC1=O`, which growth is on record?
**A.** 95.9% (inactive)

**Q.** How did the growth turn out when `COc1cc(NC(C)CCCN2C(=O)c3ccccc3C2=O)c2ncccc2c1OC` (stereo not given) was run?
**A.** 105% (inactive)

**Q.** How did the growth turn out when `CC(=O)Cc1cccnc1` was run?
**A.** 113% (inactive)

**Q.** Which growth does the source give for `CCOC(=O)CSc1nnc(-c2cc3c([nH]c4ccccc43)c(-c3cccc(O)c3)n2)n1-c1ccc(C)cc1` here?
**A.** 79.9% (inactive)

**Q.** Which growth does the source give for `COC(=O)c1oc2c(C(C)=O)c(OCCN3CCCCC3)ccc2c1C` here?
**A.** 133% (inactive)

**Q.** For `COc1ccc(/C=C/C(=O)c2ccc(-n3cc(CN4CCN(c5cc6c(cc5F)c(=O)c(C(=O)O)cn6C5CC5)CC4)nn3)cc2)cc1OC`, which growth is on record?
**A.** 34.6% (inactive)

**Q.** How did the growth turn out when `CCOC(=O)n1cnc2c(Cl)ncnc21` was run?
**A.** 121% (inactive)

**Q.** Which growth does the source give for `C[C@]12O[C@H]1[C@H](O)c1c(cc(O)c3c1C(=O)c1cccc(O)c1-3)C2=O` here?
**A.** 107% (inactive)

**Q.** With `COc1cc(C(=O)NNC(=O)c2ccccc2C(=O)O)cc(OC)c1OC` as the compound, how does the growth read?
**A.** 75.6% (inactive)

**Q.** `COc1ccc2c(c1)nnn1c3ncccc3c(N=O)c21` was tested. Which growth did it give?
**A.** 16.2% (inactive)

**Q.** With `CCCCNC(=O)Oc1ccc(/C(=C(/CC)Cc2ccccc2)c2ccc(OCCCN(C)C)cc2)cc1` as the compound, how does the growth read?
**A.** 95.9% (inactive)

**Q.** For `NCC(=O)NS(=O)(=O)OC[C@H]1O[C@@H](n2cnc3c(N)ncnc32)[C@H](O)[C@@H]1O`, which growth is on record?
**A.** 8.36% (active)

**Q.** With `CCOc1ccc(NC2=C(Cl)C(=O)c3ccccc3C2=O)cc1` as the compound, how does the growth read?
**A.** 46.9% (inactive)

**Q.** How did the growth turn out when `COc1cc(NC(C)CCCN2C(=O)c3ccccc3C2=O)c2nc(C)ccc2c1OC` (stereo not given) was run?
**A.** 97.4% (inactive)

**Q.** For `O=C(Nc1ccc(-n2ccc3c(NC(=O)c4ccccc4)ncnc32)cc1)Nc1cccc(Cl)c1Cl`, which growth is on record?
**A.** -24.2% (active)

**Q.** With `c1ccc([Se]CCCN2CCN(CCC[Se]c3ccccc3)CC2)cc1` as the compound, how does the growth read?
**A.** 111% (inactive)

**Q.** With `CCCCCCCCCCCCCCCCCCNCc1ccc(Cl)cc1` as the compound, how does the growth read?
**A.** 27.2% (inactive)

**Q.** `NC(=NCCCOc1ccc(F)cc1)Nc1ccc(Cl)c(Cl)c1` was tested. Which growth did it give?
**A.** 94.3% (inactive)

**Q.** `CC(=O)Nc1ccc(OC(=O)c2ccccc2O)cc1` was tested. Which growth did it give?
**A.** 120% (inactive)

**Q.** `O=C(Nc1ccc(-n2cc(-c3ccncc3)c(-c3ccc(O)c(Cl)c3)n2)cc1)c1ccc(Cl)c(C(F)(F)F)c1` was tested. Which growth did it give?
**A.** 44.3% (inactive)

**Q.** Which growth does the source give for `COc1ccc(C[C@H](N)C(=O)N[C@@H]2[C@@H](CO)OC(n3cnc4c(N(C)C)ncnc43)[C@@H]2O)cc1` (stereo not given in full) here?
**A.** -64.4% (active)

**Q.** With `Nc1n[nH]c2cccc(C#Cc3cccc(NC(=O)c4cccc(C(F)(F)F)c4)c3)c12` as the compound, how does the growth read?
**A.** 23.9% (inactive)

**Q.** With `Nc1nc(Cl)cc(NCc2ccc(CNc3cc(Cl)nc(N)n3)cc2)n1` as the compound, how does the growth read?
**A.** 120% (inactive)

**Q.** How did the growth turn out when `CCCCC(=O)Nc1nc2ccc(SCCC)cc2s1` was run?
**A.** 64.8% (inactive)

**Q.** Which growth does the source give for `CCCOC(=O)c1ccc([N+](=O)[O-])o1` here?
**A.** 106% (inactive)

**Q.** How did the growth turn out when `Cc1ccc(Cn2cc(COc3ccc4c5ccnc(C)c5n(CCCc5ccccc5)c4c3)nn2)cc1` was run?
**A.** 104% (inactive)

**Q.** For `CCCCn1c(-c2cccc(OC)c2)nc2cc(OC)c(OC)cc2c1=O`, which growth is on record?
**A.** 109% (inactive)

**Q.** For `Nc1ncnc2c1c(-c1ccc(Oc3ccccc3)cc1)nn2C[C@@H]1SSC[C@H]1O`, which growth is on record?
**A.** 31.4% (inactive)

**Q.** `O=C(CSc1nnc(-c2ccc(Cl)cc2)o1)Nc1ccc(C(=O)/C=C/c2ccccc2)cc1` was tested. Which growth did it give?
**A.** 105% (inactive)

**Q.** With `O=C(Nc1ccc(-n2ccc3c(NC(=O)c4ccccc4)ncnc32)cc1)Nc1ccc(Cl)c(Cl)c1` as the compound, how does the growth read?
**A.** 5.26% (active)

**Q.** For `COc1ccc(-c2cc3ccc(N(C)C)cc3nc2N)c(F)c1`, which growth is on record?
**A.** 38.4% (inactive)

**Q.** Which growth does the source give for `CC(C)Cn1cnc2c3ccccc3nc(NCn3nc(-c4cc(Cl)cc(Cl)c4Cl)oc3=S)c21` here?
**A.** 110% (inactive)

**Q.** `C=C1C(=O)O[C@H]2[C@H]1CC/C(COC(=O)c1ccc(C#N)cc1)=C\CC[C@@]1(C)O[C@@H]21` was tested. Which growth did it give?
**A.** 3.18% (active)

**Q.** Which growth does the source give for `NC(=O)C1=C[C@H]2[C@H]3C=C[C@@]2(O)C(=O)O[C@@H]3O1` here?
**A.** 25.2% (inactive)

**Q.** How did the growth turn out when `COc1ccc2c(c1)nnc1c3cccnc3[nH]c21` was run?
**A.** 31.9% (inactive)

**Q.** `O=C(COc1ccc(Cl)cc1Cl)N1N=C(c2ccc(Cl)cc2Cl)CC1(O)c1cc(F)c(Cl)cc1Cl` (stereo not given) was tested. Which growth did it give?
**A.** 141% (inactive)

**Q.** For `ClC1c2ccccc2CCc2ccccc21`, which growth is on record?
**A.** 112% (inactive)
